SW480 rerep = A quantitative high throughput screen for small molecules that induce DNA re-replication in SW480 colon adenocarcinoma cells; Potency, µM (highest dose often 46.1 µM), for inactives: at the highest dose re-replication activation, most hits filed as activators; AID 624297, 2012; SW480 DNA re-replication, Hoechst DNA content imaging, 48 h; 340,000 tested, 1.8% active; further: % of control where 0% means no effect; nearly all actives have a fitted effect of over 55% in size
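250 cells/well; 23 nL cpd via pin tool; 48 hr, 37 C, 5% CO2; Hoechst 40 min; imager read of total nuclear intensity, ex 405/em 500-530 nm.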
KB-3-1 cytotox = qHTS assay for MDR1-selective chemotherapeutics: Primary screen using the parental adenocarcinoma cell KB-3-1; 400,000 tested, 1.4% active; AID 1347075, 2019; KB-3-1 viability, CellTiter-Glo ATP luminescence, 72 h; Potency, µM (doses to about 46.1 µM), usual class: cytotoxic; further: on the % scale 0 is the no-effect control and ±100 the full control effect; nearly all actives have a fitted effect of over 60% in size
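72 h, 37 °C compound treatment of KB-3-1 parental cells; CellTiter-Glo added, 10 min, luminescence read. Data corrected against DMSO-only plates and normalized before curve fitting.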
ELG1 repair inh = qHTS screen for small molecules that inhibit ELG1-dependent DNA repair in human embryonic kidney (HEK293T) cells expressing luciferase-tagged ELG1. HEK293T ELG1-luciferase reporter, luminescence, 16 h; DNA damage induced by 5-fluorouridine. Potency, µM (series often up to 46.1 µM), for the others: at the highest dose activity change, negative = inhibition, most hits filed as inhibitors. 330,000 tested, 2.3% active. AID 504467, 2011; further: on the % scale 0 is the no-effect control and ±100 the full control effect; nearly all actives have a fitted effect of over 55% in size
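Overnight (16 hr) co-exposure of 2,000 cells/well to 5-fluorouridine and compound at 37 °C preceded detection. Luciferase was quantified via ONE-Glo luminescence; loss of signal denotes inhibition.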
KB-V1 MDR tox = qHTS assay for MDR1-selective chemotherapeutics: Primary screen using the drug-selected MDR subline cells KB-V1. KB-V1 MDR cells viability, CellTiter-Glo, 72 h. Potency, µM (highest dose often 46.1 µM), hits mostly cytotoxic. 400,000 tested, 3.4% active; further: on the % scale 0 is the no-effect control and ±100 the full control effect; nearly all actives have a fitted effect of over 60% in size
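Luminescent ATP read-out (CellTiter-Glo, 10 min) measures survival of drug-selected KB-V1 MDR cells after 72 h, 37 degrees C compound exposure. Medium: phenol-red-free DMEM, 10% FBS. Values from fitted concentration-response curves.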
MCF10A rereplic = A quantitative high throughput screen for small molecules that induce DNA re-replication in MCF 10a normal breast cells. Potency, µM (top dose mostly 46.1 µM), for inactives: at the top dose activity, positive = re-replication, actives largely listed as activators. MCF 10A DNA re-replication, Hoechst nuclear intensity, 48 h. AID 624296, 2012. 350,000 tested, 2.9% active; further: % of control where 0% means no effect; nearly all actives have a fitted effect of over 50% in size
* = called active by the depositor; i = inactive; ? = inconclusive; · = no result given; [ ] = dose if it differs, or a comment. In the library only some 8.1% were active in any assay of this set; here they are far more common. The call rests on the fitted dose curve; in most records, active means well fitted curve in the direction sought with a large enough effect; inconclusive means small, poorly fitted or top-dose-only effect, or another doubt; inactive means no such curve, though single readings can be large; an effect the other way counts as inactive or inconclusive. Potency means the concentration at half of the fitted maximal effect.

SMILES | SW480 rerep | KB-3-1 cytotox | ELG1 repair inh | KB-V1 MDR tox | MCF10A rereplic
S=c1nc[nH]c2c1ncn2C1CCCO1 (stereo not drawn) | -1% | 4.1µM* | -11% | ? | ?
S=c1nn[nH]c2ccccc12 | 7% | i | · | i | 1%
COc1cc(-c2nnc(CSc3nnc(Nc4ccc(Oc5ccccc5)cc4)s3)o2)cc(OC)c1OC | 9% | ? | 7.3µM* | i | 12%
Cc1ccc(-n2nc(C)c3c(C(=O)NCc4ccccc4)cc(C4CC4)nc32)cc1 | · | i | · | i | ·
CC1CCCCC12NC(=O)N(CC(=O)NCCc1ccccc1)C2=O (stereo not drawn) | -4% | i | 1% | i | -3%
Cn1c(=O)n(C)c2cc([N+](=O)[O-])c(N3CCN(S(C)(=O)=O)CC3)cc21 | -7% | i | -5% | i | 3%
COC(=O)N1CCc2c(sc(NC(=O)C3=COCCO3)c2C#N)C1 | 1.5µM* | 2.3µM* | ? | ? | 2.1µM*
O=[N+]([O-])c1cccc(N=Nc2ccc(O)cc2O)c1 | 13µM* | ? | · | i | ?
CCCn1c(N)c(N(CCOC)C(=O)CSc2cc(C)c3ccccc3n2)c(=O)[nH]c1=O | -9% | i | · | i | -1%
O=C(O)c1cccc(-c2ccc(/C=N/Nc3ccc([N+](=O)[O-])cc3)o2)c1 | ? | i | 23% | i | 18µM*
CCN(c1ccc(N=Cc2c(O)n(Cc3ccc(OC)cc3)c(=O)c3ccccc23)cc1)C(C)C | ? | i | -8% | i | 7.3µM*
CC(NC(=O)CN1C(=O)NC2(CCCCCCC2)C1=O)c1ccccc1 (stereo not drawn) | -1% | i | 0% | 23µM* | -3%
CCN(CCCN(C)C)c1ccc(/C=C/c2ccnc3ccccc23)cc1 | · | i | · | ? | ·
CCC(C)NC(=O)c1ccccc1NC(=O)CN(c1ccc(OC)cc1)S(C)(=O)=O (stereo not drawn) | -5% | i | -10% | i | 2%
N=c1c2c(n(Cc3ccc([N+](=O)[O-])cc3)c3c1CCC3)CCCC2 | -18% | i | 8.2µM* | i | 0%[9.22 µM]
Cc1nonc1OCCN1CCN(c2ccc([N+](=O)[O-])cc2)CC1 | -2% | i | 21µM* | i | 0%
CCc1nn(C(C)C(=O)N2CCN(c3ccc(OC)cc3)CC2)c(=O)c2cc3occc3n12 (stereo not drawn) | ? | 9.2µM* | -11% | i | ?
Cc1cc2c(cc1C)CSC(c1c(O)ccc3ccccc13)SC2 | 18% | ? | ? | i | 18µM*
COc1ccc(OC)c(-c2nnc(NC(=O)Nc3ccc4ccccc4c3)s2)c1 | · | i | · | i | ·
C/C(=N\NC(=O)c1cc2ccccc2cc1O)c1ccccn1 | ? | ? | ? | i | 16%
O=C(N/N=C/c1ccc(Cl)c([N+](=O)[O-])c1)c1cc(-c2ccccc2)nc2ccccc12 | -10% | i | ? | i | 12µM*
Cc1noc(C)c1S(=O)(=O)N1CCC(C(=O)N2CCN(c3ccccc3Cl)CC2)CC1 | 17% | i | ? | i | -1%
COc1ccc(NC(=S)Nc2cccc3ccccc23)cc1OC | 0% | i | 2% | i | 0%
COc1cc(CNc2ncnc3c2ncn3[C@H]2CN(Cc3cccc4ccccc34)C[C@@H](CO)O2)cc(OC)c1OC | · | ? | · | 21µM* | ·
O=C(CN1CCN(c2ccccc2)CC1)Nc1ccc(Oc2ccccc2)cc1 | -2% | i | -1% | 23µM* | 1%
SMILES | SW480 rerep | KB-3-1 cytotox | ELG1 repair inh | KB-V1 MDR tox | MCF10A rereplic
COc1ccc(-c2cc(C(=O)Nc3cc(S(=O)(=O)N4CCOCC4)ccc3N3CCOCC3)c3ccccc3n2)cc1 | -46% | i | 4.1µM* | i | 2.3µM*
CCCCN(C(=O)c1ccc(S(=O)(=O)N(C)c2ccccc2)cc1)c1c(N)n(CCC)c(=O)[nH]c1=O | -4% | i | · | i | -1%
CCOC(=O)C1(Cc2ccccc2C(F)(F)F)CCN(CC(O)CO)CC1 (stereo not drawn) | 1% | i | 9% | i | 8%
COc1ccc(C(=O)C[n+]2cccc3cc(OC)ccc32)cc1 | -1% | 16µM* | -35% | i | -3%
COc1ccc(C(C)(C)C)cc1NC(=O)c1[nH]c(C)c(C(C)=O)c1C | ? | ? | 5.8µM* | ? | 18µM*
CN1CCN(c2ccc(NC(=O)c3cc4ccccc4o3)cc2)CC1 | 4% | i | ? | i | -3%
COc1ccc(N(CC(=O)Nc2nc3ccc(C)cc3s2)S(=O)(=O)c2c(C)nn(C)c2C)cc1 | ? | ? | 18µM* | ? | -3%
CCOC(=O)c1c(-c2ccc(OC)cc2)csc1/N=C/N(C)C | -4% | ? | -9% | 23µM* | 9%
CCCCN=C1NN=C(c2ccc3c(c2)OCCO3)CS1 | ? | i | ? | i | 12%
COc1ccc(-n2nc(C(=O)NCC(=O)Nc3cccc(Cl)c3)c3ccccc3c2=O)cc1 | -3% | i | 13µM* | i | -6%
Cc1ccc(NC(=O)c2ccc(S(=O)(=O)N3CCOCC3)cc2)nc1 | -7% | i | 11% | 16µM* | 0%
O=C(CSC1=NC2(CCCCCC2)N=C1c1ccccc1)Nc1ccc2c(c1)OCCO2 | 14% | i | ? | i | 1%
CCCNC(=O)c1c(NC(=O)c2ccccc2F)sc2c1CCCCC2 | · | i | · | i | ·
O=C(COC(=O)c1ccc(O)cc1)Nc1ccc2c(c1)OCO2 | -5% | i | 13% | ? | 0%
CC(O)(c1ccc(F)c(F)c1)c1nc(-c2ccc(S(C)(=O)=O)cc2)cs1 (stereo not drawn) | · | ? | · | 21µM* | ·
O=C(C1=C[C@@H](c2coc3ccccc3c2=O)C[C@@H](OCc2ccc(CO)cc2)O1)N1CCCCCCC1 | 5%[9.22 µM] | i | ? | i | 1.3µM*
CCn1nc(C(=O)N2CCN(Cc3nc4ccccc4s3)CC2)c2ccccc2c1=O | -18% | ? | ? | ? | ?
COc1cc2c(cc1OC)C(c1ccc(-c3ccc(Cl)cc3Cl)o1)=NCC2 | ? | 23µM* | ? | 2.6µM* | ?

Compound activity as filed in PubChem.
